Measurements reported in PubChem BioAssay (NCI).
The panel holds about 83,000 compounds, 20% with a hit somewhere; the sample as a whole holds those more often.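 Activity criterion: percent growth below 10, measured after cells in 96-well plates were exposed to a single compound concentration for 48 hours.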 Activity calls are given as the source filed them.

Key:
Test in all cases: NCI-60 one-dose screen, 48 h (100 = growth as untreated, 0 = no growth, -100 = all killed)
Conditions in all cases: 10 µM unless noted
[1] = system: HCT-15 colon
[2] = system: HT29 colon
[3] = system: SNB-75 CNS
[4] = system: SNB-19 CNS
[5] = system: U251 CNS
[6] = system: PC-3 prostate
[7] = system: SK-MEL-5 melanoma
[8] = system: UACC-62 melanoma
[9] = system: LOX IMVI melanoma
[10] = system: SK-MEL-28 melanoma
[11] = system: SK-MEL-2 melanoma
[12] = system: EKVX NSCLC
[13] = system: SN12C renal
[14] = system: UO-31 renal
[15] = system: TK-10 renal
[16] = system: ACHN renal
[17] = system: CAKI-1 renal
[18] = system: A498 renal
[19] = system: CCRF-CEM leukemia
[20] = system: MOLT-4 leukemia

Measured: growth

CCCCSc1ncnc2c1ncn2C1CCCCO1 (stereo not given)
inactive: [1] 102% | [2] 109% | [3] 104% | [4] 103% | [5] 99.9% | [6] 99.5% | [7] 104% | [8] 99.6% | [9] 101% | [10] 119% | [11] 104% | [12] 115% | [13] 103% | [14] 91.2% | [15] 109% | [16] 110% | [17] 110% | [18] 94.6% | [19] 99.6% | [20] 96.9%

CCCCCCCCOC(=O)C(C)OC(=O)OCCOCCOC(=O)OC(C)C(=O)OCCCCCCCC (stereo not given)
inactive: [1] 111% | [2] 115% | [3] 102% | [4] 104% | [5] 106% | [6] 87.7% | [7] 107% | [8] 94.2% | [9] 101% | [10] 106% | [11] 110% | [12] 94% | [13] 99.3% | [14] 87.5% | [15] 115% | [16] 98.8% | [17] 95.8% | [18] 119% | [19] 102% | [20] 108%

CSc1nc(N)c2[nH]c(-c3cc4ccccc4[nH]c3=O)nc2n1
inactive: [1] 64.8% | [2] 94.2% | [3] 113% | [4] 109% | [5] 84.7% | [6] 78.7% | [7] 100% | [8] 83.4% | [9] 69.9% | [10] 116% | [11] 74.2% | [12] 103% | [13] 85.1% | [14] 57.3% | [15] 106% | [16] 61.1% | [17] 68.9% | [18] 92.4% | [19] 91.6% | [20] 79.8%

COc1cc(NCCC2CCCCN2)c2ncccc2c1OC (stereo not given)
inactive: [1] 86.1% | [2] 73.7% | [3] 156% | [4] 91.8% | [5] 33.5% | [6] 68.2% | [7] 77.8% | [8] 81.1% | [9] 15% | [10] 107% | [11] 50.5% | [12] 114% | [13] 81.6% | [14] 65.3% | [15] 104% | [16] 82.9% | [17] 100% | [18] 113% | [19] 47.2% | [20] 43%

CCOC(=O)Cc1cc(Br)c(OCc2ccccc2)c(Br)c1
inactive: [1] 88.7% | [2] 99% | [3] 87.3% | [4] 97.9% | [5] 90.2% | [6] 84.1% | [7] 104% | [8] 70.8% | [9] 87.6% | [10] 106% | [11] 94.8% | [12] 90.9% | [13] 88.9% | [14] 80.5% | [15] 96.8% | [16] 92% | [17] 77.2% | [18] 109% | [19] 95.4% | [20] 77.2%

Cn1c(-c2ccccc2)cc(=O)n1-c1ccccc1
inactive: [1] 104% | [2] 106% | [3] 92.9% | [4] 108% | [5] 109% | [6] 100% | [7] 104% | [8] 103% | [9] 101% | [10] 113% | [11] 121% | [12] 93.7% | [13] 107% | [14] 101% | [15] 116% | [16] 109% | [17] 95.6% | [18] 89.1% | [19] 91.1% | [20] 99.6%

CO[C@H](C(=O)[C@@H](O)[C@@H](C)O)[C@@H]1Cc2cc3cc(O[C@H]4C[C@@H](O[C@H]5C[C@@H](O)[C@H](O)C(C)O5)[C@H](O)C(C)O4)c(C)c(O)c3c(O)c2C(=O)[C@H]1O[C@H]1C[C@@H](O[C@H]2C[C@@H](O[C@H]3C[C@](C)(O)C(=O)C(C)O3)[C@@H](O)C(C)O2)[C@H](O)C(C)O1 (stereo not given in full)
active: [2] -13.9% | [3] -65.5% | [5] 2.98% | [6] 6.86% | [7] -32.2% | [8] -30.7% | [9] -5.83% | [10] -18.8% | [11] -57.6% | [12] 0.189% | [14] -11.3% | [15] -10.9% | [16] 2.84% | [17] 1.12% | [18] -33% | [20] 1.04%
inactive: [1] 20.2% | [4] 10.8% | [13] 13.6% | [19] 10.3%

COc1ccc(C(=O)OC2C(OC3C(O)COC(O[C@H]4C[C@H]5[C@@H]6CC=C7C[C@@H](O)CC[C@]7(C)[C@H]6CC[C@]5(C)[C@H]4[C@H](C)C(=O)CCC(C)C)C3OC(=O)C(C)C)OCC(O)C2O)cc1 (stereo not given in full)
active: [1] -8.16% | [5] 2.54% | [6] 2.36% | [7] -36.3% | [8] -35.6% | [9] -17.5% | [10] -49.6% | [11] -37.2% | [14] -15.2% | [15] 8.54% | [17] 3.21% | [18] -61.2% | [19] -21.8% | [20] -34.8%
inactive: [2] 12.1% | [3] 21.4% | [4] 27.8% | [12] 30.2% | [13] 57.3% | [16] 36.6%

CCOC(=O)C#Cc1c(C(=O)OCC)nnn1[C@@H]1O[C@H](COC(C)=O)[C@@H](OC(C)=O)[C@H]1OC(C)=O
active: [17] 4.56%
inactive: [1] 44% | [2] 88.9% | [3] 95.5% | [4] 93% | [5] 100% | [6] 102% | [7] 96.6% | [8] 93.1% | [9] 85.8% | [10] 107% | [11] 95.8% | [12] 103% | [13] 88.5% | [14] 65% | [15] 62.3% | [16] 53.2% | [18] 102% | [19] 48.3% | [20] 79.9%

O=C(Nc1ccc(Br)cc1)Nc1cccc(Br)c1
active: [6] 4.68% | [8] 5.82% | [20] 1.92%
inactive: [1] 15.4% | [2] 28.2% | [3] 85% | [4] 29.2% | [5] 28.4% | [7] 65.3% | [9] 33% | [10] 43.7% | [11] 26% | [12] 41% | [13] 32.5% | [14] 34.9% | [15] 29.2% | [16] 14.9% | [17] 50.3% | [18] 21.4% | [19] 15.6%

CC(C)OC1OC(OC(C)C)C(OC(C)C)OC1OC(C)C (stereo not given)
inactive: [1] 98.1% | [2] 95.8% | [3] 99% | [4] 90.9% | [5] 90.3% | [6] 91.8% | [7] 110% | [8] 85.9% | [9] 102% | [10] 106% | [11] 95.1% | [12] 103% | [13] 94.6% | [14] 92.5% | [15] 102% | [16] 95.1% | [17] 93.9% | [18] 101% | [19] 93.4% | [20] 80.2%

COc1ccccc1CNCCCN1C(=O)c2ccc3c4c(ccc(c24)C1=O)C(=O)N(CCCCNCCCN)C3=O
active: [2] -20.1% | [4] -70.3% | [5] -84.3% | [7] -97.1% | [8] -68.7% | [9] -10% | [10] -19.4% | [11] -46.1% | [13] -80.2% | [19] 2.26% | [20] -21.7%
inactive: [1] 74.6% | [3] 53.9% | [6] 43.7% | [12] 48.1% | [14] 48.3% | [15] 36.7% | [16] 28.1% | [17] 94.1% | [18] 87.9%

CC(=O)Oc1ccccc1C(=O)Nc1ncc([N+](=O)[O-])s1
inactive: [1] 32.3% | [2] 44.9% | [3] 46.4% | [4] 41.7% | [5] 39.2% | [6] 10.1% | [7] 22.8% | [9] 23.4% | [10] 49.3% | [12] 34.7% | [13] 15.4% | [14] 16.2% | [15] 19.4% | [16] 55.8% | [17] 10.7% | [19] 13.9%
active: [8] 1.31% | [11] -30.1% | [18] -40.2% | [20] -9.45%

CC(C)c1cccc(C#N)c1
inactive: [1] 113% | [2] 104% | [3] 83.7% | [4] 99% | [5] 94.8% | [6] 85.5% | [7] 92.3% | [8] 102% | [9] 95.3% | [10] 105% | [11] 120% | [12] 94% | [13] 97.3% | [14] 98.7% | [15] 121% | [16] 115% | [17] 98.9% | [18] 92.3% | [19] 90% | [20] 101%

CCCCCCCCCCCCCCCCCC1=NCCN1CCO
active: [9] -47.2%
inactive: [1] 61.7% | [2] 61.5% | [3] 80.6% | [4] 95.5% | [5] 75.6% | [6] 63.6% | [7] 106% | [8] 92% | [10] 89.4% | [11] 88.9% | [12] 78.2% | [13] 86% | [14] 48.7% | [15] 87.9% | [16] 60.7% | [17] 55.7% | [18] 106% | [19] 53.9% | [20] 30.3%
